# High-throughput results from PubChem.
# TDP1 cell noCPT – qHTS for Inhibitors of human tyrosyl-DNA phosphodiesterase 1 (TDP1): qHTS in cells in absence of CPT; Potency, µM (titrated, usually from 46.2 µM), for inactives: at the top dose activity change, negative = growth inhibition, usual class: inhibitors; DT40 Tdp1-/- hTDP1 cells, no CPT, ATP luminescence, 48 h; 420,000 tested, 15% active; further: potency means the concentration at half of the fitted maximal effect; nearly all actives have a fitted effect of over 55% in size
#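 Chicken DT40 Tdp1-/- cells stably complemented with human TDP1 were seeded at 400 cells/well with DMSO in place of 20 nM camptothecin. After compound pinning, cells grew at least 48 hr at 37 °C; viability read by CellTiter-Glo luminescence.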
# IL-1B inflam inh – inhibitors of inflammasome signaling (IL-1 beta secretion). THP-1 LPS/ATP IL-1B secretion, AlphaLISA, 16 h; hits give low values. activity change, % at 57.5 µM. 360,000 tested, 4.7% active; in the data active means activity change below about -50%; inconclusive means mostly about -30% to -49%
#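 Secreted IL-1B measured by AlphaLISA bead assay after 16 h compound exposure of THP-1 cells; compounds (final up to 57.5 uM) added 1 h before LPS (250 ng/mL) and ATP (1.25 mM) stimulation; lower signal means less secretion.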
# HT1080-NT tox – kills 2HG-producing HT-1080-NT fibrosarcoma cells; Potency, µM (doses to about 46.1 µM), without a hit: top-dose activity, negative = less viability, usual class: cytotoxic; 360,000 tested, 1.6% active; HT-1080-NT fibrosarcoma viability, CellTiter-Glo ATP luminescence, 48 h; AID 686970;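 further: NT is the 2HG producing partner of a matched IDH1 knockdown line; potency means the concentration at half of the fitted maximal effect; 0% = DMSO-treated cells and -100% = media-only wells without cells; nearly all actives have a fitted effect of over 55% in size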
#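 HT-1080-NT; 750 cells/well; 5% FBS RPMI; 48 h compound, 37 degrees C; CellTiter-Glo luminescence; curve fitting and curve-class assignment.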
# TDP1 cell CPT – DT40-hTDP1 cell growth loss with CPT; 420,000 tested, 12% active; chicken DT40 Tdp1-/-;hTDP1 cells + 20 nM CPT, ATP luminescence, 48 h; Potency, µM (titrated, usually from 46.2 µM), for the others: at the top dose activity change, negative = growth inhibition, most hits filed as inhibitors; further: potency means the concentration at half of the fitted maximal effect; nearly all actives have a fitted effect of over 55% in size
#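 Chicken DT40 Tdp1-/- cells complemented with human TDP1, 400 cells/well, exposed to compounds plus 20 nM camptothecin for at least 48 h at 37 C; viability read as ATP content by CellTiter-Glo luminescence.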
# ELG1 DNA repair – blocks ELG1-dependent DNA repair in HEK293T cells | HEK293T ELG1-luciferase reporter, luminescence, 16 h; DNA damage induced by 5-fluorouridine | 330,000 tested, 2.3% active | Potency, µM (doses to about 46.1 µM), for the others: at the top dose activity change, negative = inhibition, usual class: inhibitors; further: potency means the concentration at half of the fitted maximal effect; nearly all actives have a fitted effect of over 55% in size
#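 Overnight (16 hr) co-exposure of 2,000 cells/well to 5-fluorouridine and compound at 37 °C preceded detection. Luciferase was quantified via ONE-Glo luminescence; loss of signal denotes inhibition.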
# HT1080 IDH1KD tx – HT-1080 IDH1 knockdown cell toxicity (counter line). 360,000 tested, 2% active. HT-1080 IDH1 knockdown viability, ATP luminescence, 48 h. Potency, µM (titrated, usually from 46.1 µM), for inactives: at the highest dose activity, negative = toxicity, hits mostly cytotoxic;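 further: potency means the concentration at half of the fitted maximal effect; 0% = DMSO wells and -100% = cell-free medium wells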
#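 CellTiter-Glo luminescence after 48 h compound exposure at 37 degrees C of IDH1-knockdown HT-1080 cells in 5% FBS RPMI. %Activity scaled between DMSO wells and cell-free media wells, with curves fitted and assigned curve classes.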
# * = called active by the depositor; ? = inconclusive; . = no result shown; ! = not confirmed by another sample; [ ] = another dose, or the depositor's remark. Shown are actives, neighbours in structure and some others; about 19% of the full set was active somewhere. Unless noted, the call rests on the fitted dose curve; in most records, active means well fitted curve in the direction sought with a large enough effect; inconclusive means small, poorly fitted or top-dose-only effect, or another doubt; inactive means no such curve, though single readings can be large; an effect the other way counts as inactive or inconclusive. Unless noted, on the % scale 0 is the no-effect control and ±100 the full control effect.
SMILES,TDP1 cell noCPT,IL-1B inflam inh,HT1080-NT tox,TDP1 cell CPT,ELG1 DNA repair,HT1080 IDH1KD tx
COC(=O)c1ccc(CN2CCN(Cc3ccccc3)CC2)cc1,-13%,8,0%,-13%,?,-4%
N#CC(C#N)=Cc1ccc(O)c(O)c1,19µM*!,9,-3%,21µM*!,8%,-20%
COC(=O)C1=C(c2ccc(Cl)c(C(F)(F)F)c2)C[C@@H]2CC[C@H]1N2C(=O)NCc1cc(C)oc1C(F)(F)F,21µM*,-29,-18%,?,0%,-28%
CN(C)C/C=C(\c1ccc(Br)cc1)c1cccnc1,?,-25,?,-28%,14%,?
O=C(CCC(=O)N1CCOc2ccc(Cl)cc21)N1CCC2(CC1)OCCO2,28%,9,16%,-2%,23%,22%
COC(=O)C1=C(c2ccc(-c3ccccc3)c(F)c2)C[C@@H]2CC[C@H]1N2C(=O)NCc1ccco1,6.5µM*,-16,-24%,7.3µM*,?,-11%
O=[N+]([O-])c1ccc(N2CCOCC2)c2cccnc12,?,-11,-9%,-6%,-7%,-3%
O=c1[nH]c2ccccc2n1C1CCN(C(c2nnnn2-c2ccc3c(c2)OCCO3)C2CC2)CC1 (centres undefined),7.3µM*,-3,?,13µM*,.,?
COc1ccc(-c2cc(C(=O)N3CCN(c4ccccc4OC)CC3)c3cc(C(C)C)ccc3n2)cc1,21µM*,.,.,23µM*,.,.
Oc1ccc(-c2cccnc2)cc1CNC1CN2CCC1CC2 (centres undefined),-28%,.,.,-2%,.,.
OC12CCCCC1C(c1ccccc1)NCC2 (centres undefined),-2%,0,-11%,-20%,-11%,12%[9.24 µM]
Cc1cc(C)cc(-n2c(/C=C/c3cccc(F)c3)nc3ccccc3c2=O)c1,?,.,.,21µM*,.,.
CC1=CC(=C2C(=O)NC(=S)NC2=O)C=C(C(F)(F)F)N1Cc1ccccc1,1.6µM*,32,1.8µM*,1.6µM*,?,1.6µM*
C=CCOC(=O)COc1cc(C)cc2oc(=O)c3c(c12)CCC3,-7%,-24,-6%,-6%,?,-7%
O=[N+]([O-])c1cccnc1N1CCCNCC1,21%,11,-1%,-3%,-5%,-8%
CCN(CC)C(=O)c1ccc(NC(=O)Nc2ccccc2F)cc1,9.2µM*,-15,7.3µM*,4.6µM*,?,5.2µM*
CC(C)CCCn1c(O)c(/C=C2/C=CC=N2)c(=O)[nH]c1=O,5.2µM*,-18,18µM*,5.8µM*,?,16µM*
CCOC(=O)[C@]12Cc3cc4ccccc4cc3[C@H]1N(Cc1ccccc1)C(=O)c1cc(OC)ccc12,6.5µM*,-109*,21µM*,8.2µM*,.,15µM*
CN(C)S(=O)(=O)c1ccc(C(=O)NCCSc2c(-c3ccccc3)[nH]c3ccccc23)cc1,6.5µM*,.,.,6.5µM*,.,.
CS(=O)(=O)NNP(=O)(NNS(C)(=O)=O)NC(=O)c1ccc(Br)cc1,0%,-5,-6%,-13%,-4%,2%
O=[N+]([O-])c1[nH]cnc1Br,-16%,22,-5%,10%,.,2%
CS(=O)(=O)N1CCC2(CC1)CN(Cc1ccncc1)C2,6%,.,.,2%,.,.
Cc1nc2ccccc2c(=O)n1-c1ccc(F)cc1,6%,22,5%,0%,5%,5%
CCCN(CCC)[C@@H]1CCc2c(OC)cccc2[C@@H]1C,15µM*,.,.,?,.,.
Clc1ccc(CCNCc2ccncc2)c(Cl)c1,-27%,?,-5%,?,16%,1%
SMILES,TDP1 cell noCPT,IL-1B inflam inh,HT1080-NT tox,TDP1 cell CPT,ELG1 DNA repair,HT1080 IDH1KD tx
CC(C)C(NC(=O)C(C(C)C)N(C)C)C(=O)N(C)C(C(=O)N1CCCC1C(=O)N1CCCC1C(=O)NCc1ccccc1)C(C)C (centres undefined),0.052µM*,33,0.21µM*,0.033µM*,.,?
CCSc1nnc(NC(=O)c2cccn(Cc3ccc(Cl)cc3)c2=O)s1,1%,.,.,0%,.,.
C[C@H](CO)N1C[C@H](C)[C@@H](CN(C)C(=O)c2ccc3c(c2)OCO3)Oc2cc(/C=C/c3ccccc3)ccc2S1(=O)=O,8.2µM*,?,-21%,21µM*,.,-28%
CCOc1cc2[nH]c(=S)n(CCCC(=O)N3CCC4(CC3)OCCO4)c(=O)c2cc1OCC,-34%,6,14%,-3%,-15%,-3%
Cc1ccc(NC(=O)c2ncn(CC(=O)NCc3ccc4c(c3)OCO4)n2)cc1C,-10%,-28,-4%,-10%,?,-18%
Cc1ccc(-n2c(-c3cccs3)nc3ccccc3c2=O)cc1,12µM*,-22,12%,9.2µM*,-23%,9%
CC1CC2(C)C(CCC3C2CCC2(C)C(OP(=O)(N4CC4)N4CC4)CCC32)CC1=O (centres undefined),?,10,24%,?,.,4%
CCOC(=O)[C@]12Cc3cc(Cl)ccc3[C@H]1N(Cc1ccccc1)C(=O)c1cc(OC)ccc12,5.8µM*,-113*,15µM*,4.6µM*,.,13µM*
CCN1C[C@]2(COC)[C@H](O)C[C@H](OC)[C@@]34[C@@H]5C[C@@]6(O)[C@H](OC(=O)c7ccccc7)[C@@H]5[C@@](OC(C)=O)([C@@H]([C@H](OC)[C@H]23)[C@@H]14)[C@@H](O)[C@@H]6OC,-8%,.,.,-9%,.,.
COC(=O)C1=C(c2cccc(OC)c2OC)C[C@@H]2CC[C@H]1N2C(=O)NCCS(C)=O (some centres undefined),-2%,13,7%,-3%,.,8%
COC(=O)CSC1=NP(=S)(SCC(=O)OC)N2CCCC2=C1C#N (centres undefined),?,-94*,5%,-26%,2%,0%
Cc1cc(C)[n+](CCCC[n+]2c(C)cc(C)cc2C)c(C)c1,-1%,32,15%,-1%,2%,6%
CCC(c1nnnn1-c1ccc2c(c1)OCCO2)N1CCC(n2c(=O)[nH]c3ccccc32)CC1 (centres undefined),9.2µM*,-20,?,10µM*,.,?
O=C1NC(=O)C(Cc2ccccc2)(Cc2ccccc2)C(=O)N1,-79%,3,-2%,?,.,-5%
CN(N=Cc1ccc([N+](=O)[O-])cc1)c1ccccn1,?,-58*,14%,?,.,12%
Ic1ccccc1CN[C@@H]1C2CCN(CC2)[C@@H]1C(c1ccccc1)c1ccccc1,6.5µM*,-50*,18µM*,12µM*,-4%,21µM*
CCOC(=O)c1ccc2c(c1)N(C)C(=O)c1ccccc1S2,?,13,5%,?,-5%,8%
COc1ccc(-c2nc(CN3C(=O)CN=C(c4ccccc4)c4ccccc43)c(C)o2)cc1,18µM*,.,.,?,.,.
